Source: ChEMBL document CHEMBL3988442, “University of Dundee, Small-Polar-MMV Screening Library” (2021)
Out of some 48,000 compounds screened, about 13,000 (27%) showed an effect of 50% or more. The list shows a part of the results.

What follows are molecules tested on Wolbachia pipientis (assay: Anti-Wolbachia Cell-Based Screen). Details: 5 µM.
Format: functional
Design: scale not given: in the data most compounds retested in dose-response had high values

Structure (SMILES)	Percent Effect [%]
OCCNc1nccc(-c2c[nH]nc2-c2ccncc2)n1	131
Cn1cnnc1C1CCCN(C(=O)NCCc2ccccc2F)C1 (centres undefined)	-7.484
CC(C)N1CCC(c2nc3ccc(-c4ccnn4C)cn3n2)CC1.O=C(O)C(F)(F)F	101.4
COc1ccc(F)cc1S(=O)(=O)NCCn1cnc(C)cc1=O	77.48
NC(=O)C1=NC2=NS(=O)(=O)c3ccccc3N2N1Cc1ccc(Cl)cc1	1.46
CCc1nnc(C2Cc3ccccc3CN2Cc2nc(C)no2)o1 (centres undefined)	88.09
CC(C)NC(=O)CCC(=O)N1CCC(c2noc3cc(F)ccc23)CC1	90.62
Cc1noc(C)c1CN(C)C(=O)C1CCCCN1CC(C)C (centres undefined)	0.6295
COc1cc(C#N)ccc1OCCN1CCC(n2ccnc2)CC1	7.917
CCOC(=O)C1CCN(C(=O)Cc2c(C)nc(C)[nH]c2=O)CC1	4.435
CCN1CCOC(CNc2nccc(C(F)(F)F)n2)C1 (centres undefined)	-2.512
CCOCC(=O)N1CCn2cc(CN(C)Cc3ccco3)nc2C1	-7.292
CC(=O)NCC(=O)N1CCN(C)c2ncccc2C1	-12.03
Cc1ccc(S(=O)(=O)N2CCN(CCC(N)=O)CC2)s1	97.05
O=C(CSC1=NS(=O)(=O)c2cc(F)ccc2N1)c1ccccc1	100.3
CCn1cncc1CN1CCN(CC2(c3ccc(C)cc3)CC2)CC1.Cl	124
O=C(C1=CCCC1)N1C[C@H]2CCC[C@@]2(COCc2ccncc2)C1.O=C(O)C(F)(F)F	12.49
COC(=O)c1cccc(S(=O)(=O)NC(=O)COC2CCCC2)c1	86.25
CCCNC(=O)C[S+]([O-])Cc1csc(C2CCCCC2)n1 (centres undefined)	9.015
CN1C(=O)CC(c2ccccc2)C12CCN(c1ncc(F)cn1)CC2 (centres undefined)	11.07
N#Cc1cc(F)c(NCCc2ccc(F)cc2)c(F)c1	-6.207
CCCN(Cc1nccn1C)C(=O)c1cc(C(C)C)on1	-14.15

Structure (SMILES)	Percent Effect [%]
COCCN(C(=O)c1ccoc1C)c1ccc(C#N)cc1	-4.794
Cc1noc(C(C)N2CCN(c3ncnc4ccccc34)CC2)n1 (centres undefined)	-16.31
CC(=O)N1CCCN(C2CCCCc3ccccc32)CC1 (centres undefined)	16.59
CCN(CC)C(=O)CCNC(=O)N1CCC(c2ccccc2)C1 (centres undefined)	4.092
COc1ccc(CN2CCC[C@H]2c2nc(-c3cncnc3N)no2)cc1	-2.568
NC(=O)C1CN(c2ncnc3c2Cc2ccccc2OC3)CCO1 (centres undefined)	-2.361
CCc1n[nH]c(C2CN(C(=O)c3ccc(Cl)cn3)CCO2)n1 (centres undefined)	105.2
COc1ncc(C2(O)CCN(Cc3cc(F)ccc3F)CC2)c(OC)n1.Cl	106.6
CS(=O)(=O)N1CCC2(CC1)CN(CC1CC1)CC21CCNC1=O.O=C(O)C(F)(F)F (centres undefined)	-40.94
COC(=O)c1ccc(CNC(C)(C)c2ccccc2OC)o1	5.551
Cc1c(CN2CC[C@@H](N3CCC(O)CC3)[C@H](O)C2)[nH]c2ccc(Cl)cc12	105.3
CN(Cc1cccnc1)[C@@H]1CN(Cc2cnn(C)c2)[C@@H]2CCCO[C@H]12.O=C(O)C(F)(F)F.O=C(O)C(F)(F)F.O=C(O)C(F)(F)F.O=C(O)C(F)(F)F	88.39
O=C(CCCn1cncn1)NC1(c2cccc(Br)c2)CC1	-89.93
CCN(Cc1ccc2c(c1)OCCO2)C(=O)NCc1cc[nH]n1	-1.226
COc1cc(CNCC2CNc3ccnn3C2)ccn1 (centres undefined)	104.7
Cc1nc(CN2C[C@@H]3CN(C(=O)[C@H]4CCCO4)C[C@@H]3C2=O)cs1.O=C(O)C(F)(F)F	-7.059
Cc1cc(C2CCCN(Cc3ncc(C)o3)C2)n[nH]1 (centres undefined)	-4.273
CS(=O)(=O)CCOCCNc1ccc(C#N)cc1F	-9.887
CC(C)c1noc(CS(=O)(=O)CC(=O)NCc2ccccc2)n1	-6.671
CN1CCc2[nH]nc(C(=O)N3CCC4(CCCO4)CC3)c2C1	17.17
CN1CC[C@@H]2[C@@H](CO[C@H]2CNC(=O)c2nccn2C)C1.O=C(O)C(F)(F)F	-30.91
CN(C)CCCn1ccnc1C1CCN(c2cccc(C(=O)O)n2)CC1	-0.5716

Structure (SMILES)	Percent Effect [%]
NC(=O)CC1CCN(C(=O)c2cccn2Cc2cccs2)CC1	101.5
CN(C)c1ncnc2c1CCN(S(=O)(=O)c1cccc3nsnc13)C2	10.74
CCc1nc(C2CCCN2C(=O)Cc2cccs2)no1 (centres undefined)	95.79
O=C(CCc1ccc(Br)cc1)NCc1nnc[nH]1	-10.7
CNC(=O)C1(C)CN(c2nc(C)cc(C)n2)CCO1 (centres undefined)	133.8
COc1ccccc1C1CNC(=O)c2nc(-c3c(C)n[nH]c3C)[nH]c2C1 (centres undefined)	-21.26
CC(=O)N1CC2(CCN(C(=O)c3ccc4c(c3)OCCO4)CC2)C1	-3.523
Cc1nc(N(C)C)nc(NCCc2c[nH]cn2)c1C	92.29
CC(=O)N1CCN(C(=O)NCCCN(C(C)C)S(C)(=O)=O)CC1	-2.467
COCCN(CC1CCCN(C2Cc3ccccc3C2)C1)C(=O)COC (centres undefined)	-1.224
Cc1cccc(-n2cc(C(=O)N3CCCC(n4cccn4)C3)nn2)c1 (centres undefined)	4.017
Cc1occc1C(=O)N1CCC2(CCCN(c3ncc(F)cn3)C2)C1.O=C(O)C(F)(F)F (centres undefined)	116.2
CC(C)(Oc1ccc2c(c1)CCCC2=O)C(=O)NCc1ccco1	-1.632
CCn1ccnc1S(=O)(=O)Cc1ccc(C(N)=O)cc1	-8.81
O=C(Cc1ccc(O)c(Cl)c1)N1CCCCC1CCn1cccn1 (centres undefined)	-6.522
COc1ccc(C(=O)NCCNC(=O)c2cncnc2C)cc1	-1.399
CC(C)CC(O)C1CCN(Cc2cnc(-c3cccs3)nc2)CC1 (centres undefined)	3.832
Cc1cccc(C2(CNC(=O)CCN3C(=O)CCC3=O)CCCC2)c1	3.863
COCCN1C(=O)[C@H]2CC[C@@H]1CN(c1nccc(C)n1)C2	1.615
COC(CNC(=O)c1ccoc1)c1cccc(Cl)c1 (centres undefined)	-9.296
CCc1sc(C(=O)Nc2cnn(CC(N)=O)c2)cc1C	-1.226
COCC1CC2(CCN(Cc3cccnc3)CC2)CN1c1ncccn1.O=C(O)C(F)(F)F.O=C(O)C(F)(F)F.O=C(O)C(F)(F)F (centres undefined)	-11.87

Structure (SMILES)	Percent Effect [%]
CC(C)OCc1nn(C)c2c1CCN(CC1CC1)C2.O=C(O)C(F)(F)F	103.7
Cc1cc(C(=O)N2CCCC2c2nnc3n2CCCCC3)no1 (centres undefined)	-10.19
Cc1occc1C(=O)NCC(=O)N(C)CCCOc1ccc(F)cc1	-0.7534
Fc1ccccc1OC1CCN(CCn2cc3ccccc3n2)CC1	96.15
COc1c(C)cnc(CN2CCOC(Cn3nc(C)nc3C)C2)c1C (centres undefined)	-9.057
Cn1cc(Nc2cccc(C(=O)N(CC(N)=O)C3CCCC3)c2)cn1	6.719
Cc1nc(O)cc(CCNC(=O)C2CC(=O)N(CC(C)C)C2)n1 (centres undefined)	-0.9354
CCOCCn1nc(C)cc1C(=O)N1C[C@@H](C)[C@](O)(C2CC2)C1	-17.93
O=C(CCOc1ccccc1F)N1CCOCC1	105.4
CCc1cnc(CN(C)C(C)C(=O)N2CCc3ccccc3C2)s1 (centres undefined)	-7.357
Cc1noc([C@H]2C[C@@H]3CCN(CC4CC4)C[C@H]3O2)n1.O=C(O)C(F)(F)F	1.445
COc1ccc(CN2CCO[C@H]3[C@H](OCCN4CCCC4)CC[C@@H]32)cc1.O=C(O)C(F)(F)F.O=C(O)C(F)(F)F	97.25
Cc1cnn(CCNCCCOc2ccc3c(c2)OCO3)c1	2.747
CC1CCC(NS(=O)(=O)CC(=O)NC(C2CC2)C2CC2)CC1 (centres undefined)	99.55
c1ccc(-c2nnc([C@H]3CCN(C4CCC4)C3)o2)cc1	-5.137
CCC(C(=O)NC1(C(N)=O)CCCC1)n1cccn1 (centres undefined)	-7.452
CNC(=O)CCc1cc(C)nc(C2CCN(CC(=O)N(C)C)CC2)c1	129.2
NC(=O)C1CCN(C(=O)CCn2ccc3cc(Br)ccc32)CC1	25.85
CCOCCN(C)C(c1cccnc1)c1ccc(F)cc1F (centres undefined)	-0.1699
O=S(=O)(N1CCOCC1)N1CCCCC1CCc1ccc(O)cc1 (centres undefined)	2.652
Cc1nc[nH]c1CNC1CC(=O)N(CCc2cccc(Cl)c2)C1 (centres undefined)	94.18
N#Cc1ccc(OCCNc2cccc(C(=O)N3CCOCC3)c2)cc1	-3.52

Structure (SMILES)	Percent Effect [%]
Cc1cn2c(n1)CCC(NC(=O)c1nc(C)ncc1Cl)C2 (centres undefined)	-6.875
CN1CCCN(C(=O)c2nc3c(s2)CCCN3CC2CC2)CC1	15.57
COc1ccc(NC(=O)N(C)Cc2ccc(Br)o2)cn1	12.08
Cc1cc(-c2nc(-c3cccc(CN4CCOCC4)c3)no2)no1	-11.24
CC(C)c1nnc2n1CCN(C(C)c1nnc(-c3cccs3)o1)C2 (centres undefined)	-12.3
COc1c(C)cnc(CN2CCC(C(=O)N(C)C)CC2)c1C	2.904
CC(C)(C)C(=O)NCCn1ccc(-c2ccncc2)n1	-1.821
CC(Cn1cncn1)NC(=O)Nc1ccc(COC2CCCC2)cc1 (centres undefined)	-11.48
CCn1c(C)nnc1SCCNc1nc(C)ncc1S(C)(=O)=O	-10.91
CCS(=O)(=O)N1CCN(C(=O)c2ccc(Cn3cc(Br)cn3)cc2)CC1	-241.9
O=C(CCN1CCCO1)N1CC[C@@H](CNC(=O)N2CCCC2)[C@H](O)C1	5.965
Cc1ccc(-c2nnc(CN3CCNC(=O)C3)o2)cc1	-29.77
CCc1nnsc1C(=O)NCCC1CCCN(C(C)C)C1 (centres undefined)	8.592
Cc1nc([C@@H]2C[C@@H]3CCN(C(=O)c4occc4C)C[C@H]3O2)no1	-8.664
Cc1cccc(CN2CCO[C@H]3[C@@H](OCc4ccncc4)CC[C@@H]32)n1.O=C(O)C(F)(F)F.O=C(O)C(F)(F)F.O=C(O)C(F)(F)F	103.5
CCc1c(C(=O)N2CCN(c3cnccn3)CC2)cnn1C(C)(C)C	78.79
O=C(Cc1c[nH]c(=O)[nH]c1=O)N1CCCCC1CCc1cccc(O)c1 (centres undefined)	2.49
NC(=O)CN1CC2(CCC1=O)CCN(Cc1cc(F)ccc1Cl)CC2	6.267
CCCc1noc(CNC2CCCN(Cc3noc(C4CC4)n3)C2)n1 (centres undefined)	116.1
CCCn1nnnc1CSc1nccn1Cc1ccccn1	-4.795
Cn1c(=O)n(C)c2nc(Cl)c(CC(=O)c3ccc(F)cc3)n2c1=O	131.2
